Eight molecules from PubChem BioAssay (EPA / NIEHS) can be followed below.

Inconclusive results are not listed. Active and inactive are the calls of the source. The calls were made as follows, unless noted: active = hit-call score of the fitted dose curve at least 0.9, where 1 is the maximum; inactive = score below 0.9.

In assay [1] the target is Retinoic acid receptor RXR-alpha (Homo sapiens) (UniProt P19793). Description: ATG_RXRa_TRANS: Attagene TRANS-FACTORIAL HepG2 Assay for human Retinoid X Receptor alpha (RXRa) (AID 2283012; active = hit-call score of the fitted dose curve at least 0.9, where 1 is the maximum). In a few lines:
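Transient transfection of human HepG2 with multiple GAL4-UAS reporter constructs; 24 h compound exposure; total RNA isolated, reverse-transcribed, PCR-amplified, 6-FAM labelled, HpaI-cut, resolved by capillary electrophoresis. Positive-direction fit versus DMSO.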

In assay [2] the target is human Thyroid Receptor alpha (THRa1), THRA (gene 7067) (UniProt P10827). Description: ATG_THRa1_TRANS: Attagene TRANS-FACTORIAL HepG2 Assay for human Thyroid Receptor alpha (THRa1) (AID 2283014; active = hit-call score of the fitted dose curve at least 0.9, where 1 is the maximum). The method, boiled down: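 First, HepG2 cells receive multiple GAL4-UAS reporter units and the chimeric receptor. They are then dosed for 24 h, after which RNA is reverse-transcribed, amplified, labelled, HpaI-cut and sized by capillary electrophoresis; gain relative to DMSO is scored.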
Chain of human Thyroid Receptor alpha (THRa1), THRA (gene 7067) (P10827 whole entry, looked up, the tested form may be a part): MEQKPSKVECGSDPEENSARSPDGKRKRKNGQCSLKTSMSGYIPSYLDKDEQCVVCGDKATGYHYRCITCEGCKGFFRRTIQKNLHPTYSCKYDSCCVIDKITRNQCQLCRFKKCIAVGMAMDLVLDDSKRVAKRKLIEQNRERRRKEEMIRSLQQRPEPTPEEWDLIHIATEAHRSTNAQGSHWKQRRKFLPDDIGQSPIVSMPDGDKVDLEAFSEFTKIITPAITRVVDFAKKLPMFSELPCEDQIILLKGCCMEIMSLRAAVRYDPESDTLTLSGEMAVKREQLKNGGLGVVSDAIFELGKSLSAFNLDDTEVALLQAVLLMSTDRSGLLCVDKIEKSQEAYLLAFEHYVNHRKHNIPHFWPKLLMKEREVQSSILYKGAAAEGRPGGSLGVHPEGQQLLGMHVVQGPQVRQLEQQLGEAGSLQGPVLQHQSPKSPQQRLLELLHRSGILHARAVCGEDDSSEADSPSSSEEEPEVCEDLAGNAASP

Read-out in assay [3]: E-selectin (Homo sapiens) (UniProt P16581)
Put plainly: BSK_3C_Eselectin: BioMAP Diversity Plus: 3C Assay for Eselectin Biomarker Activity (AID 2283015).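 Also: cell surface E-selectin protein quantified by ELISA 24 h after dosing.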 The settings on record: primary human endothelial cells (HUVEC); actives raise or lower the signal. In a few lines:
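Human vascular endothelium from umbilical vein is exposed to test chemicals for 24 h. E-selectin levels are read by ELISA and compared with DMSO controls.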

Read-out in assay [4]: Interleukin-1 alpha (IL1a), IL1A (gene 3552)
Put plainly: BSK_BE3C_IL1a: BioMAP Diversity Plus: BE3C Assay for Interleukin-1 alpha (IL1a) Biomarker Activity (AID 2283016). Particulars: primary human bronchial epithelial cells; actives raise or lower the signal. In a few lines: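 BE3C primary human bronchial epithelium; cpd 24 h; IL-1a by ELISA; bidirectional fit vs DMSO; parallel SRB (0.1% SRB, 10% TCA fix, 560 nm) for cytotoxicity.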

Read-out in assay [5]: Monocyte Chemoattractant Protein-1 (MCP1), CCL2 (gene 6347)
Put plainly: BSK_3C_MCP1: BioMAP Diversity Plus: 3C Assay for Monocyte Chemoattractant Protein-1 (MCP1) Biomarker Activity (AID 2283017). The settings on record: primary human endothelial cells (HUVEC); actives raise or lower the signal. In a few lines: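 Endothelial cells from human umbilical vein are dosed with chemical, cultured 24 h, then assayed for MCP-1 by ELISA; both increases and decreases are modelled against DMSO controls.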

Read-out in assay [6]: Monocyte Chemoattractant Protein-1 (MCP1), CCL2 (gene 6347)
Put plainly: BSK_4H_MCP1: BioMAP Diversity Plus: 4H Assay for Monocyte Chemoattractant Protein-1 (MCP1) Biomarker Activity (AID 2283018). The settings on record: primary human endothelial cells (HUVEC); actives raise or lower the signal. In a few lines:
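ELISA read-out of MCP-1 from human vascular endothelial primary cells taken at 24 hours after compound exposure. Activity was fitted in both directions relative to DMSO, which served as negative control.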

Read-out in assay [7]: Human Leukocyte Antigen - DR isotype (HLADR), HLA-DRA (gene 3122)
Description: BSK_3C_HLADR: BioMAP Diversity Plus: 3C Assay for Human Leukocyte Antigen - DR isotype (HLADR) Biomarker Activity (AID 2283019).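 Also: ELISA of cell-surface HLA-DR on HUVEC 24 h after dosing.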 The settings on record: primary human endothelial cells (HUVEC); actives raise or lower the signal. The method, boiled down: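 Endothelial cells from human umbilical vein are treated with test chemical; after 24 h, HLA-DR levels are measured by ELISA. Data are fitted in both directions using DMSO as the baseline.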

Read-out in assay [8]: Interleukin-8 (IL8), CXCL8 (gene 3576)
Put plainly: BSK_3C_IL8: BioMAP Diversity Plus: 3C Assay for Interleukin-8 (IL8) Biomarker Activity (AID 2283020). The settings on record: primary human endothelial cells (HUVEC); actives raise or lower the signal. The method, boiled down:
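ELISA read-out of IL-8 from human umbilical vein endothelium, measured 24 h after chemical dosing. Activity is expressed relative to DMSO negative control, with both increases and decreases fitted.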

Read-out in assay [9]: Monokine induced gamma interferon (MIG), CXCL9 (gene 4283)
Description: BSK_3C_MIG: BioMAP Diversity Plus: 3C Assay for Monokine induced gamma interferon (MIG) Biomarker Activity (AID 2283021). Particulars: primary human endothelial cells (HUVEC); actives raise or lower the signal. In a few lines: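 Read-out is ELISA detection of MIG on human umbilical vein endothelial cells, taken 24 h after dosing. Gain or loss of signal was scored relative to DMSO controls using bidirectional curve fitting.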

The target of assay [10] is human Vitamin D Receptor (VDR), VDR (gene 7421) (UniProt P11473). Description: ATG_VDR_TRANS: Attagene TRANS-FACTORIAL HepG2 Assay for human Vitamin D Receptor (VDR) (AID 2283022; active = hit-call score of the fitted dose curve at least 0.9, where 1 is the maximum). In a few lines:
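Fluorescence of labelled reporter cDNA fragments, resolved by capillary electrophoresis, gives mRNA induction after 24 h treatment of HepG2 cells carrying transfected Gal4-fusion reporter units. Activity is fitted in the positive direction with DMSO as baseline.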

Assay [11] can be described thus: BSK_3C_SRB: Viability Assessment in the BioMAP Diversity Plus: 3C Assay (AID 2283023).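 Also: fitted both ways against DMSO so a hit may be signal rise or drop.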 Particulars: primary human endothelial cells (HUVEC). In a few lines: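 Cells were dosed with chemical, cultured 24 h, fixed with 10% TCA, stained with 0.1% SRB and read at 560 nm. Human umbilical vein endothelium was used; DMSO served as negative control and baseline.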
Read-out in assay [12]: Matrix Metallopeptidase 1 (MMP1), MMP1 (gene 4312)
Put plainly: BSK_BE3C_MMP1: BioMAP Diversity Plus: BE3C Assay for Matrix Metallopeptidase 1 (MMP1) Biomarker Activity (AID 2283024). The settings on record: primary human bronchial epithelial cells; actives raise or lower the signal. The method, boiled down:
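Human bronchial epithelial cells (BE3C system) exposed to compound for 24 h; MMP1 then quantified by ELISA. Activity was fitted in both directions relative to DMSO.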

Read-out in assay [13]: Pselectin, SELP (gene 6403)
Put plainly: BSK_4H_Pselectin: BioMAP Diversity Plus: 4H Assay for Pselectin Biomarker Activity (AID 2283026). The settings on record: primary human endothelial cells (HUVEC); actives raise or lower the signal. The method, boiled down: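 ELISA read-out of P-selectin on human umbilical vein endothelium after 24 h of dosing. Values derive from bidirectional fitting relative to DMSO. Parallel SRB protein staining flagged overt cytotoxicity.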

Assay [14] is described as follows: BSK_4H_SRB: Viability Assessment in the BioMAP Diversity Plus: 4H Assay (AID 2283027).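 Also: cells exposed to compound for 24 h before staining.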 Particulars: primary human endothelial cells (HUVEC). The method, boiled down: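 Human umbilical vein endothelial cells were dosed with chemical and, after 24 h, fixed with 10% TCA, stained with 0.1% sulforhodamine B, and read at 560 nm to give total protein as a cytotoxicity measure. Bidirectional fitting relative to DMSO control.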

A short description of assay [15]: BSK_BE3C_SRB: Viability Assessment in the BioMAP Diversity Plus: BE3C Assay (AID 2283028). Particulars: primary human bronchial epithelial cells. In a few lines:
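Overt cytotoxicity was assessed as total protein in confluent human primary bronchial epithelial cultures 24 h after chemical addition, using 0.1% sulforhodamine B staining read at 560 nm.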

Read-out in assay [16]: Thrombomodulin, THBD (gene 7056)
Description: BSK_3C_Thrombomodulin: BioMAP Diversity Plus: 3C Assay for Thrombomodulin Biomarker Activity (AID 2283029). The settings on record: primary human endothelial cells (HUVEC); actives raise or lower the signal. The method, boiled down: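 Read-out is ELISA of thrombomodulin on human umbilical vein endothelium 24 h after chemical dosing. Gain or loss of signal is scored relative to DMSO. Overt cytotoxicity is checked in parallel cultures by sulforhodamine B staining.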

Read-out in assay [17]: Urokinase-type plasminogen activator receptor (uPAR), PLAUR (gene 5329)
Description: BSK_4H_uPAR: BioMAP Diversity Plus: 4H Assay for Urokinase-type plasminogen activator receptor (uPAR) Biomarker Activity (AID 2283030). The settings on record: primary human endothelial cells (HUVEC); actives raise or lower the signal. In a few lines: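 Chemicals are dosed onto human vascular endothelial primary cells (umbilical vein). After 24 h, uPAR is read by ELISA. Gain or loss of signal is fitted relative to DMSO.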

Read-out in assay [18]: Vascular endothelial growth factor receptor 2 (Homo sapiens) (UniProt P35968)
Description: BSK_4H_VEGFRII: BioMAP Diversity Plus: 4H Assay for Vascular endothelial growth factor receptor 2 (VEGFR2) Biomarker Activity (AID 2283031). The settings on record: primary human endothelial cells (HUVEC); actives raise or lower the signal. In a few lines:
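VEGFRII levels on human vascular endothelial primary cells were determined by ELISA at 24 hours post-dosing, with gain- or loss-of-signal fitted against DMSO controls.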

Assay [19] addresses human Retinoid X Receptor beta (RXRb), RXRB (gene 6257) (UniProt P28702). Description: ATG_RXRb_TRANS: Attagene TRANS-FACTORIAL HepG2 Assay for human Retinoid X Receptor beta (RXRb) (AID 2283013; active = hit-call score of the fitted dose curve at least 0.9, where 1 is the maximum). In a few lines:
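Transfect HepG2 with GAL4-UAS multi-reporter constructs (chimeric NR-Gal4, TRANS format); dose compound 24 h; isolate RNA, RT-PCR, FAM primer extension, HpaI digest; quantify by capillary electrophoresis; positive direction vs DMSO.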

Assay [20] is described as follows: BSK_3C_Vis: BioMAP Diversity Plus: 3C Assay for Morphology Visualization (AID 2283025).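 Also: fitted both ways so gain or loss versus DMSO counts.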 The settings on record: primary human endothelial cells (HUVEC). In a few lines:
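Chemicals were added to primary human umbilical vein endothelium, cells were incubated 24 h, and morphology was then visualized by light microscopy. Gain or loss of signal was fitted bidirectionally relative to DMSO.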

Chain of human Retinoid X Receptor beta (RXRb), RXRB (gene 6257) (P28702 whole entry, looked up, the tested form may be a part): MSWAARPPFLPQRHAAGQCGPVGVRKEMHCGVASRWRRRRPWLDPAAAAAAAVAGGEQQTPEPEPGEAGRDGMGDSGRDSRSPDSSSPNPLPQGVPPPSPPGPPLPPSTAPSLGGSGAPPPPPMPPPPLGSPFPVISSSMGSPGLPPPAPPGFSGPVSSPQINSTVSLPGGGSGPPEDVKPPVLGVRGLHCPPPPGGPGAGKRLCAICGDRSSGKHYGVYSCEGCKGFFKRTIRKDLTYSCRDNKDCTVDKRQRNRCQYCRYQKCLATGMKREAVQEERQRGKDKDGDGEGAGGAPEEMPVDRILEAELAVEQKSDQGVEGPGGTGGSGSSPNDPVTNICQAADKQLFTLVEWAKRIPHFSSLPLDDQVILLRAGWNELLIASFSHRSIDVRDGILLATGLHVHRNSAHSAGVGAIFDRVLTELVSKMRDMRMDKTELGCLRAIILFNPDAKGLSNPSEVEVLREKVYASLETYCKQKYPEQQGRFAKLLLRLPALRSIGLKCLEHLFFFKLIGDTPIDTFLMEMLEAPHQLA
Chain of E-selectin (Homo sapiens) (P16581 whole entry, looked up): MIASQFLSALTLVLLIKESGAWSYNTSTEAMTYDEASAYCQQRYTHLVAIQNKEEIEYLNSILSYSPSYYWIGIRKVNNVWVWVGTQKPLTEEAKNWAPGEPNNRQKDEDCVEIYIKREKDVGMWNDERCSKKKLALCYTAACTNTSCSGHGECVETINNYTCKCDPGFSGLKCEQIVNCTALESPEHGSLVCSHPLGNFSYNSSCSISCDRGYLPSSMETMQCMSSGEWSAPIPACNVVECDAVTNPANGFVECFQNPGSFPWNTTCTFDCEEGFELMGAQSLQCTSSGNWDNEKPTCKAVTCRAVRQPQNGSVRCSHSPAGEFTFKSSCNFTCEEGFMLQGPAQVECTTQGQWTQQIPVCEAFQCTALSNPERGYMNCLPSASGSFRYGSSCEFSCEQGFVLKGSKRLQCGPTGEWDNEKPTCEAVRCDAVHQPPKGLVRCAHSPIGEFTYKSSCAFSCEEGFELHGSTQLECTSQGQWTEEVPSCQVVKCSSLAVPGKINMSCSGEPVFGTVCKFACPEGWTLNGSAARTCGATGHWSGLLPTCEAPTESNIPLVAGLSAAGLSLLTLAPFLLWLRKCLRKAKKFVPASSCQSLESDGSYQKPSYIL
Chain of human Vitamin D Receptor (VDR), VDR (gene 7421) (P11473 whole entry, looked up, the tested form may be a part): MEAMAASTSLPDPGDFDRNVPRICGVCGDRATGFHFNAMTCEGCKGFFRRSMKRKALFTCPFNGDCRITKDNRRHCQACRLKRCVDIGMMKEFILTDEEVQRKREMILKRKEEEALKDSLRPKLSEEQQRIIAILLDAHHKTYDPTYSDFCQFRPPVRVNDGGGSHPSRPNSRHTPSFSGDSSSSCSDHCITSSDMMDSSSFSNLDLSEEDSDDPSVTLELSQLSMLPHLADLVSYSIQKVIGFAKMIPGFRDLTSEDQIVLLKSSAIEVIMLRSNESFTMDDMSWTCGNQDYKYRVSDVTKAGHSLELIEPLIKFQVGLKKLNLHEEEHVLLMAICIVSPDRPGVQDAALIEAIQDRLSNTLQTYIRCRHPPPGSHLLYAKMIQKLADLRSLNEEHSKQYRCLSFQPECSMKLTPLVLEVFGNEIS
Chain of Retinoic acid receptor RXR-alpha (Homo sapiens) (P19793 whole entry, looked up, the tested form may be a part): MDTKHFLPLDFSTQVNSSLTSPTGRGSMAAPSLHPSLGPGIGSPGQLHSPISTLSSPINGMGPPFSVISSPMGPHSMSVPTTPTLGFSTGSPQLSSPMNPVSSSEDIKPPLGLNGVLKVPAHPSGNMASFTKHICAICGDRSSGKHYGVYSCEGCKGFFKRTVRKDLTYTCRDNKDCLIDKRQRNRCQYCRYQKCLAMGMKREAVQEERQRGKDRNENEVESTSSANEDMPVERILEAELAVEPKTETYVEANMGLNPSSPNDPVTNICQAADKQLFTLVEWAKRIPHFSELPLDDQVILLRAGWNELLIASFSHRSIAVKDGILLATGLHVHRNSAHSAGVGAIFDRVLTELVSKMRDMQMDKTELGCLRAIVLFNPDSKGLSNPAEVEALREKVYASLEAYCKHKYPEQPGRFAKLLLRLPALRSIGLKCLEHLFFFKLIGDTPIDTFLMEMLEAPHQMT

As for `CNCc1ccc(NC(=O)c2c[nH]c3c2C(=O)CCC3)cc1`, the molecule was called inactive in assay [1], in [2], in [3], in assay [4], in assay [5] and in [6]. Besides, the outcome in [7], in assay [8], in [9], in assay [10], in [11] and in [12] was inactive. The result in assay [13], in assay [14], in assay [15], in assay [16], in assay [17] and in assay [18] was inactive.

`CC(C)=CCC/C(C)=C/CO`: the molecule was called inactive in assay [1], in assay [19], in [3], in assay [4], in assay [6] and in assay [7]. Further, the outcome in assay [9], in assay [10], in assay [11], in [12], in assay [13] and in assay [14] was inactive. The outcome in assay [15], in [16] and in [17] was inactive.

Turning to `O=C(O)CC(O)C(=O)O` (stereo not given), the outcome in [1], in [3], in assay [4], in [5], in assay [7] and in assay [8] was inactive. Moreover, the result in assay [9], in assay [11], in assay [12], in assay [20], in assay [13] and in assay [14] was inactive. In addition, the result in [15], in [16] and in assay [17] was inactive.

On to `CC(C)CCCCCCOC(=O)c1ccc(C(=O)OCCCCCCC(C)C)c(C(=O)OCCCCCCC(C)C)c1`, for which the call in assay [1], in assay [3], in assay [4], in [6], in assay [7] and in assay [9] was inactive. For the same molecule, the outcome in [11], in [12], in [13], in assay [14], in [15] and in assay [16] was inactive. Further, the outcome in assay [17] and in assay [18] was inactive. Moreover, the AC50 – broadly, the concentration at which the activity in the assay is half-maximal – in [19] is 63.2 µM (active).

Consider `CCOCCOCCOCCO`, for which the result in assay [1], in assay [2], in assay [3], in assay [4], in assay [7] and in [8] was inactive. Moreover, the outcome in [9], in assay [10], in assay [11], in assay [12], in assay [13] and in assay [15] was inactive. For the same molecule, the outcome in assay [16], in assay [17] and in assay [18] was inactive.

Take `COc1ccc(/C=C/S(=O)(=O)NC(=O)c2ccc(C)cc2Cl)cc1`: the outcome in assay [1], in assay [3], in [4], in assay [5], in assay [7] and in assay [8] was inactive. The outcome in assay [9], in assay [10], in [11], in [12], in assay [20] and in [13] was inactive. Besides, the outcome in assay [15], in assay [16], in [17] and in assay [18] was inactive.

In the case of `C=CCCCCCCCCC(=O)O`, the outcome in [1], in assay [3], in assay [4], in [7], in assay [9] and in assay [10] was inactive. The result in [11], in [12], in assay [20], in assay [13], in assay [15] and in assay [16] was inactive. Further, the result in [17] was inactive. For the same molecule, the AC50 in assay [19] is 74.8 µM (active).

Take `C[C@](N)(Cc1ccc(O)c(O)c1)C(=O)O`: the outcome in assay [19], in assay [2], in assay [3], in [4], in assay [5] and in [6] was inactive. For the same molecule, the outcome in assay [7], in assay [8], in assay [9], in assay [10], in [11] and in [12] was inactive. For the same molecule, the result in assay [20], in assay [13], in assay [15], in assay [16] and in assay [17] was inactive.
